Assay outcomes: PubChem BioAssay, National Center for Advancing Translational Sciences (NCATS)
HPGD block: qHTS Assay for Inhibitors of HPGD (15-Hydroxyprostaglandin Dehydrogenase); 15-hydroxyprostaglandin dehydrogenase [NAD(+)] (Homo sapiens), P15428; purified HPGD, NADH fluorescence kinetic, PGE2 substrate; Potency, µM, for inactives: at the highest dose activity change, negative = inhibition, actives largely listed as inhibitors; 4.3% of 150,000 active; AID 894, 2007; further: potency means the concentration at half of the fitted maximal effect
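NADH formation kinetics: reaction with 30 uM PGE2 and 1 mM NAD+ (final), 20 nM enzyme, Tris-HCl pH 8 with Tween 20, after 15 min compound preincubation at room temperature. Fluorescence change, last versus first of five reads.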
PNC inhibitor: High Content Assay for Compounds that inhibit the Assembly of the Perinucleolar Compartment. PC3M PTB-GFP, PNC prevalence imaging, 16 h; active compounds read low. activity change (PNC), negative = inhibition, % at 10 µM. 3.1% of 140,000 active. AID 2417, 2010;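 active means readout at or below -70, meaning at least 70% loss of cells showing the perinucleolar compartment, a nuclear body marking cancer cells; inconclusive means readout between -30 and a set limit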;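 further: plate controls were DMSO wells for no effect and camptothecin positive control wells for full effect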
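Compounds are pinned in duplicate onto adhered PC3M cells stably expressing GFP-tagged PTB and incubated 16 h at 37 C. Cells are then fixed, nuclei stained with Hoechst, and PNC-positive cells counted.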
NPSR antag: qHTS Assay for Antagonists of the Neuropeptide S Receptor: cAMP Signal Transduction | CHO-NPSR cells, cAMP TR-FRET, antagonist mode | 1% of 220,000 active | Potency, µM (top dose mostly 38.3 µM), inactives show top-dose activity change, negative = inhibition, hits mostly inhibitors | Q6W5P4; active means well fitted curve in the direction sought with a large enough effect; inconclusive means small, poorly fitted or top-dose-only effect, or another doubt; inactive means no such curve, though single readings can be large; an effect the other way counts as inactive or inconclusive; further: potency means the concentration at half of the fitted maximal effect; nearly all actives have a fitted effect of over 50% in size
ALDH1A1 block: qHTS Assay for Inhibitors of Aldehyde Dehydrogenase 1 (ALDH1A1). Purified ALDH1A1, NADH fluorescence, propionaldehyde substrate. Potency, µM (titrated, usually from 75.3 µM), inactives show at the highest dose activity, negative = inhibition, hits mostly inhibitors. 7.3% of 220,000 active. AID 1030, 2008;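 further: potency means the concentration at half of the fitted maximal effect; plate controls were no enzyme wells and a reference inhibitor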
Target sequence (P00352 whole entry, looked up): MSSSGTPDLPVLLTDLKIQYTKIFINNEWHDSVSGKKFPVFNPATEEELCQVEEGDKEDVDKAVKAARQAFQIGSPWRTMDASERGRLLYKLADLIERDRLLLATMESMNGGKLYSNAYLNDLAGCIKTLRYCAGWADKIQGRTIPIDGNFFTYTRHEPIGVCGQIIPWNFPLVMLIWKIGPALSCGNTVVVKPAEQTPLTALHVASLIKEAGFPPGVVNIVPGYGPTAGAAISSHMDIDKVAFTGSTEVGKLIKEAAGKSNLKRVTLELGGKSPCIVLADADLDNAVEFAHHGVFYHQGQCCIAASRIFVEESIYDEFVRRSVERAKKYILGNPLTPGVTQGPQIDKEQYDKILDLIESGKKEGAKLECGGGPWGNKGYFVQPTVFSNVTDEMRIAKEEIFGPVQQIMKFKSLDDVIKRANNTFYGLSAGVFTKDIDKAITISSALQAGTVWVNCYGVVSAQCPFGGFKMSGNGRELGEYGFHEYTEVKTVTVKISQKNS
IMPase inh: qHTS Assay for Identifying the Cell-Membrane Permeable IMPase Inhibitors | inhibition (IP1 accumulation), % at 46.1 µM | Inositol monophosphatase 1 (Rattus norvegicus), P97697 | 120,000 tested, under 10 active | CHO-M1 cells, IP1 accumulation, HTRF TR-FRET ratio; active means well fitted curve in the direction sought with a large enough effect in the signal ratio, not every such curve was filed as active; inconclusive means small, poorly fitted or top-dose-only effect, or a change in a side signal; inactive means no such curve, though single readings can be large or run the other way; the % refers to the signal ratio;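 further: cells stimulated with carbachol in lithium chloride buffer; plate controls were DMSO basal wells for no effect and reference inhibitor wells for full effect; higher means more IMPase inhibition seen as more IP1 and lower FRET ratio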
Target sequence (P97697 whole entry, looked up): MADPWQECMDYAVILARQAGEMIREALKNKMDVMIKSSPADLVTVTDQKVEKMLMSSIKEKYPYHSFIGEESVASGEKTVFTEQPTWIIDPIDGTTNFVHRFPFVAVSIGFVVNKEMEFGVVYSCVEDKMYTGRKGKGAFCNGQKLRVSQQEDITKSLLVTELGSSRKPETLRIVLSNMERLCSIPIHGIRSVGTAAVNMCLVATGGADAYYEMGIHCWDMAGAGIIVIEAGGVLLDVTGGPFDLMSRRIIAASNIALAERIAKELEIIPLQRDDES
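The IP-One HTRF competitive assay in carbachol-stimulated CHO-M1 cells quantifies cellular IP1. Compounds spanned up to 46 uM final, and activity is expressed as AC50 from concentration-response fits of the ratio and donor data.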
IMPase Li inh: qHTS Assay for Identifying the Cell-Membrane Permeable IMPase Inhibitors: Potentiation with Lithium | CHO-M1 cells, IP1 TR-FRET (IP-One), carbachol + lithium | 0.35% of 210,000 active | AID 1457, 2008 | Potency, µM (series often up to 59.4 µM), for inactives: at the highest dose activity, negative = IMPase inhibition, most hits filed as inhibitors; active means well fitted curve in the direction sought with a large enough effect; inconclusive means small, poorly fitted or top-dose-only effect, or another doubt; inactive means no such curve, though single readings can be large; an effect the other way counts as inactive or inconclusive;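 further: IP1 builds up when IMPase is blocked and the TR-FRET signal falls; potency means the concentration at half of the fitted maximal effect; plate controls were basal vehicle for no effect and high inhibitor control for full effect; nearly all actives have a fitted effect of over 50% in size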
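Concentration–response in CHO-M1 cells, lithium-potentiated; 30 min at 37C. IP1 detected by competitive TR-FRET after 10 min lysis at RT. Hill-fitted AC50.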
Starred values were filed as active, the others as inactive; ? = inconclusive; / = no result shown; [ ] = dose if it differs, or a comment. Most compounds without a hit are left out; they make up all but 11% or so of the library. Unless noted, the call rests on the fitted dose curve; in most records, active means well fitted inhibition curve with a large enough effect (not every such curve was filed as active); inconclusive means small, poorly fitted or top-dose-only effect, or another doubt; inactive means no such curve, though single readings can be large or run the other way. Unless noted, on the % scale 0 is the no-effect control and ±100 the full control effect.

SMILES	HPGD block	PNC inhibitor	NPSR antag	ALDH1A1 block	IMPase inh	IMPase Li inh
CCC(C)(C)NC(=O)c1ccc2c(c1)S(=O)(=O)c1ccccc1C2=O	25µM*	?	?	3.5µM*	11	?
Cc1ccc(CSc2nc3c(cc2C#N)CCC3)cc1	-2%	11	?	7%	-12	-5%[38.3 µM]
Cc1cc(C)c(C#N)c(SCC(=O)OC2CCCCC2)n1	16µM*	-83*	-29%[46.1 µM]	28µM*	13	45%[38.3 µM]
CC1CCCC(C)N1C(=O)COC(=O)c1cc(Br)ccc1Cl (configuration not stated)	/	/	-26%	20µM*	/	32%
CC1CN(C(=O)c2ccc(COc3ccc(C(C)C)cc3)o2)CC(C)O1 (configuration not stated)	/	/	3%	28µM*	/	9%
c1cn(-c2cc(-c3ccc4c(c3)OCO4)ncn2)cn1	/	/	/	?	/	-8%
COc1ccc(-n2c3c(cc(C(=O)NCc4ccco4)c2=O)C(=O)CC(C)(C)C3)cc1	/	/	37%	?	/	10%
CCCCOc1ccc(C(=O)NC)cc1	-3%	2	0%[46.1 µM]	0%	5	-2%[38.3 µM]
O=C(CN1CCC(C(O)(c2ccccc2)c2ccccc2)CC1)Nc1cc(Cl)ccc1Cl	-12%	-100*	?	?	7	18%[38.3 µM]
CCC(=O)Nc1ccc(-c2csc(C)n2)cc1	-19%	-30	7%	6%	/	4%
COC(=O)c1ccc2nc(-c3ccc(S(C)(=O)=O)cc3)cn2c1	/	/	4%	?	/	11µM*
Cc1ccc(Oc2ccccc2)c(NC=O)c1	-9%	25	-5%[7.67 µM]	4%	-1	-4%[38.3 µM]
COC(=O)c1ccc(C(=O)Nc2ccc3nc(-c4cccnc4)[nH]c3c2)cc1	-9%	-83*	-3%[46.1 µM]	11%	-2	6%
Fc1ccccc1/C=N/n1cnnc1	0%	-21	-10%[46.1 µM]	2%	-4	18%[38.3 µM]
c1csc(-c2noc(CN3CCc4sccc4C3)n2)c1	/	/	24%	20µM*	/	19%
CCO[C@@H]1OC(C(=O)NCc2ccccc2)=C[C@H](c2ccc3c(c2)OCO3)[C@H]1CCCO	/	/	14%	14µM*	/	11%
CCOC(=O)/C(N=Nc1c(C)n(C)n(-c2ccccc2)c1=O)=C(/O)c1ccccc1	/	/	-21%	-8%	/	6%
Cc1nc2ccccc2c2oc(C(=O)N3CCc4ccccc4C3)cc12	-10%	7	-22%[46.1 µM]	25µM*	17	17%[38.3 µM]
NS(=O)(=O)c1ccc(NC(=S)NC(=O)c2ccc(-c3ccccc3)cc2)cc1	-29%	48	4%	2µM*	-7	11µM*
CC1(C)Cc2c(sc(NC(=S)NC(=O)c3ccccc3)c2C(=O)O)CO1	/	/	-34%	22µM*	/	-9%
O=C(O)CC(=O)Nc1cc(Cl)ccc1O	1%	8	6%[46.1 µM]	1%	-3	23%[38.3 µM]
CC(NC(=O)Nc1nnc(C(F)(F)F)s1)(C(F)(F)F)C(F)(F)F	-2%	-12	10µM*	1%	-8	6%[38.3 µM]
O=c1cc(O)c2sc(Nc3ccc(Cl)c(F)c3)nc2[nH]1	/	/	5%	/	/	/
CCOC(=O)c1c(NC(=O)Cn2cnc([N+](=O)[O-])n2)sc(C)c1C	/	/	10%	32µM*	/	-3%
COc1ccc2c(c1)c(C(=O)N1CCN(C)CC1)c(C)n2-c1ccccc1	?	0	-3%[46.1 µM]	14µM*	5	28%[38.3 µM]
SMILES	HPGD block	PNC inhibitor	NPSR antag	ALDH1A1 block	IMPase inh	IMPase Li inh
COc1ccc(/C=C2\N=C(C)OC2=O)cc1[N+](=O)[O-]	/	/	3%	18µM*	/	/
CC(NC(=O)c1ccc(C(C)(C)C)cc1)C(=O)O (configuration not stated)	-8%	-3	-2%[46.1 µM]	14%	-4	-8%[38.3 µM]
CN(C)CCC#CC(O)(c1ccccc1)c1ccccc1	-5%	50	35%	25µM*	/	21%
CC1=CC[C@@]2(CO)COC(c3ccccc3O)C1C2 (some centres not stated)	0%	/	/	?	/	10%
COc1ccc(C(=O)NCCN2C(=O)S/C(=C\c3cccnc3)C2=O)c(OC)c1OC	-17%	-9	6%	6%	/	6%
Cc1cc(C)c2c(-n3cccc3)c(NC(=O)OC(C)C)sc2n1	-13%	104	-23%[46.1 µM]	?	3	5%[38.3 µM]
CCOc1cc(/C=N/NC(=O)c2nn(C)cc2Br)ccc1OCc1ccccc1Cl	-29%	-112*	-44%	2%	/	2%
COc1ccc(C(=O)C2CCCN(C(=O)c3ccccc3C(C)=O)C2)cc1F (configuration not stated)	/	/	-15%	?	/	16%
Cc1ccc(CN2C(=O)C(C)(C)Oc3ccc(C(=O)N4CCCCC4)cc32)cc1	32µM*	0	?	4%	2	-1%[38.3 µM]
C=CC(=O)NN(C)c1ncc(C(F)(F)F)cc1Cl	/	/	7%	8%	/	-5%
CCOC(=O)N1CCN(C(=O)c2cc(C)c3c(C)nn(-c4ccccc4)c3n2)CC1	-2%	-8	-9%[46.1 µM]	3%	-7	-1%[38.3 µM]
CCN1CCN(C(=S)c2ccc(OC)cc2)CC1	/	/	18%	-14%	/	7%
CC(C)c1ccc(/C=C/C(=O)Nc2nncs2)cc1	-15%	37	8%	3%	/	5%
Cc1cc(N2CCN(C3CCCC3)CC2)n2c(nc3ccccc32)c1C#N	?	9	19%	?	/	3%
COc1ccc(CNC(=O)CSc2nc3[nH]ncc3c(=O)n2-c2ccccc2Br)cc1	/	/	6%	16µM*	/	1%
O=C1C2ON(c3ccccc3)C(c3ccncc3)C2C(=O)N1c1ccc(Br)cc1 (configuration not stated)	/	14	1%[46.1 µM]	?	9	/
Cc1ccc(-c2ccc(C(=O)O)[nH]2)cc1	?	42	-7%[46.1 µM]	-10%	1	-9%[38.3 µM]
CC(=O)NC1C(=O)Nc2c(C)cc(C)cc21 (configuration not stated)	0%	?	-2%[46.1 µM]	?	2	-4%[38.3 µM]
